# Source: article PMC4552634, “A New Set of Chemical Starting Points with Plasmodium falciparum Transmission-Blocking Potential for Antimalarial Drug Discovery” (PLoS ONE, 2015)
# Out of some 13,000 compounds screened, about 3,200 (25%) showed an effect of 50% or more. Some of the results follow.
# Test system: P. falciparum stage V gametocytes
# Set-up: BacTiter-Glo ATP luminescence viability of purified stage V gametocytes in 384-well plates, per cent inhibition versus DMSO
# Conditions: 48 h, 5 µM; inhibitor
row,Compound,% Inhibition
1,Cc1cc(-c2ccc(CNC3Cc4ccccc4C3)cc2)ccc1S(=O)(=O)NCCN1CCCC1 [TCMDC-132243],88.03%
2,Cc1noc(-c2ccc(NC[C@@H](C)NC[C@H](O)c3cccc(Cl)c3)cc2)n1 [TCMDC-132027],14.57%
3,COc1ccc2c(c1)[nH]c1c(C=Cc3ccccc3)nccc12 [TCMDC-125877],-0.575%
4,Cn1c(N)c(C(=O)CSc2ncc(-c3ccc(F)cc3)n2Cc2ccccc2)c(=O)n(C)c1=O [TCMDC-125101],12.63%
5,CC(CNc1nc(NCC(c2ccccc2)c2ccccc2)c2[nH]cnc2n1)c1ccccc1 (stereo not drawn) [TCMDC-131859],-14.76%
6,COC[C@H]1CCCN1Cc1ccc(-c2ccc(-c3nc4ccccc4[nH]3)s2)cc1 [TCMDC-136785],-1.728%
7,CCc1c(CCNCCCCCNCCc2ccc(OC)c(OC)c2CC)ccc(OC)c1OC [TCMDC-132064],110.1%
8,Cc1[nH]c(C)c(-c2ccc(Oc3ccc(Cl)cc3)cc2)c(=O)c1I [TCMDC-137393],12.14%
9,O=c1cc(NCCCNCc2cc3ccccc3s2)[nH]c2ccccc12 [TCMDC-140234],-96.03%
10,CC(C)(CNCc1cc(Cl)cc(Cl)c1)c1nc(-c2ccc(Cl)c(O)c2)c(-c2ccnc(N)n2)[nH]1 [TCMDC-141164],-8.339%
11,Cn1nc(C(F)(F)F)c(-c2ccc(Br)cc2)c1NC(=O)Cc1ccccc1F [TCMDC-123792],91.27%
12,Cc1cccc2nc(-c3ccc(-c4ccc(CN5CCC(CO)CC5)cc4)s3)[nH]c12.O=C(O)C(F)(F)F [TCMDC-133128],-12.48%
13,Cc1c(Oc2ccc(-n3ccnc3)cc2)ncnc1N1CCC2(CC1)CNCc1ccccc12 [TCMDC-137157],6.86%
14,Cc1nc2nc(N)nc(N)c2c(C)c1Cc1ccc([N+](=O)[O-])cc1 [TCMDC-137636],77.57%
15,COc1ccc(CNCCCCCCNCCc2ccc(Cl)cc2)cc1OC [TCMDC-131282],88.88%
16,COc1cccc(NC(=O)Nc2ccc(Nc3nc(C)cc(N(C)C)n3)cc2)c1 [TCMDC-124959],26.66%
17,CC1(C)N=C(N)N=C(N)N1c1cc(Cl)c(Cl)cc1Cl [TCMDC-124503],-35.38%
18,CCNc1cc(C(=O)N[C@@H](Cc2ccccc2)[C@H](O)CNC23CCC(CC2)CC3)cc(N2CCCCS2(=O)=O)c1 [TCMDC-135390],43.97%
19,CCCc1ccc2c(c1O)CCC(N(CCC)CCC)C2 (stereo not drawn) [TCMDC-138031],-27.54%
20,Fc1ccc(Nc2ccnc3cc(-c4cccc(CNCCN5CCOCC5)c4)ccc23)c(Cl)c1 [TCMDC-138414],41.76%
21,O=C(O)C(F)(F)F.c1ccc2[nH]c(-c3ccc(-c4ccc(CNCC5CCCO5)cc4)s3)nc2c1 (stereo not drawn) [TCMDC-133106],-3.113%
22,O=C(Cn1cnc2c(nnn2Cc2ccccc2F)c1=O)Nc1ccc2c(c1)OCCO2 [TCMDC-124462],-30.94%

row,Compound,% Inhibition
1,O=C(Nc1ccncc1)c1cn(-c2ccccc2)nc1-c1cccs1 [TCMDC-125605],-55.62%
2,COc1ccccc1N1CCN(CCCCNC(=O)c2ccc(NC(=O)c3ccc(OC(F)(F)F)cc3)cc2)CC1 [TCMDC-137780],-5.009%
3,Cc1cc(NC(=O)CCCN2CCN(c3cccc(Cl)c3Cl)CC2)ccc1N1CCN(C(C)C)CC1 [TCMDC-136696],-18.49%
4,Cc1nc(-c2cccc(NCc3ccccc3)c2)[nH]c1C [TCMDC-133419],-26.98%
5,COc1ccccc1C(C)NCC(=O)Nc1cc(C(F)(F)F)ccc1Cl (stereo not drawn) [TCMDC-125041],-2.208%
6,CC(C)C[C@@H](C(=O)N[C@H](C(=O)Nc1nccs1)C(C)(C)C)[C@H](CCC(F)(F)F)N(O)C=O [TCMDC-138178],1.039%
7,COc1ccc(CCNCCCCCNCCCc2ccc(Cl)cc2)cc1OC [TCMDC-131278],107.5%
8,COc1ccc2nccc([C@@H](O)CN3CCC(NCc4ccc5scnc5c4)CC3)c2c1 [TCMDC-141081],9.68%
9,Cc1ccc(F)cc1S(=O)(=O)Nc1cccc(CCN2CCC(N3CCCCC3)CC2)c1 [TCMDC-134068],67.59%
10,O=C(Nc1ccc2c(c1)CCC2)c1cccc(N2CCN(c3ccncc3)CC2)c1 [TCMDC-135125],2.245%
11,CN1CCN(c2nc(NCCNc3ccc([N+](=O)[O-])cc3)c3ccccc3n2)CC1 [TCMDC-124567],35.05%
12,Cc1cc(NC(=O)[C@@H](Nc2ccc(C#N)c3ccccc23)C2CCCCC2)ccc1F [TCMDC-136635],-42.79%
13,Cc1cc(C)c(NC(=O)NC2CCN(CCCCCNC(=O)/C=C/c3ccc(Cl)c(Cl)c3)C2)c(C)c1 (stereo not drawn) [TCMDC-139529],92.72%
14,CC(C)N1CCN(C(CN2CCN(CCCOc3ccc(-c4ccccc4)cc3)CC2)c2ccc(F)cc2)CC1 (stereo not drawn) [TCMDC-135497],69.79%
15,COc1ccc(Cl)cc1-c1nc(C(=O)NCCN2CCCCC2)c(C)s1 [TCMDC-133714],60.47%
16,CCN(CC)CCc1ccc2c(=O)cc(CCc3cccc(F)c3F)n(CC(=O)N(C)Cc3ccc(-c4ccc(C(F)(F)F)cc4)cc3)c2c1 [TCMDC-141559],137.8%
17,CN(Cc1cccc(F)c1)C1CCN(c2cc(NC(=O)c3cccc(F)c3)ccn2)CC1 [TCMDC-135015],-7.193%
18,CC(C)C[C@@H](NC(=O)OC(C)(C)C)C(=O)Nc1ccc(Cc2ccc(NC(=O)[C@@H](CC(C)C)NC(=O)OC(C)(C)C)cc2)cc1 [TCMDC-131869],-46.99%
19,CC(C)CNCc1cccc(-c2ccc(CN(C(=O)NCCc3ccccc3)C3CCN(Cc4ccccc4)CC3)cc2)c1 [TCMDC-140622],85.53%
20,CCc1cn2c3c(cc(C(=O)N[C@@H](Cc4ccccc4)[C@H](O)CNC(C)(C)CCCC(C)C)cc13)N(C)S(=O)(=O)C2 [TCMDC-135400],80.58%
21,CCOc1ccc(CCC(=O)O)cc1OCC [TCMDC-124302],4.043%
22,C[C@@H](CC1CCCCC1)OC(=O)N[C@H]1CCN(C#N)C1 [TCMDC-138496],45.07%

row,Compound,% Inhibition
1,Cc1cc(F)ccc1-c1nc(NCCCN2CCCC2=O)nc2c1ccc(=O)n2-c1c(F)cccc1F [TCMDC-141433],-74.9%
2,C=CCc1cc(Br)ccc1OCCCON1C(N)=NC(N)=NC1(C)C [TCMDC-131341],13.45%
3,COc1cc(Br)c(S(=O)(=O)n2cc(CN3CCC(N)CC3)c3cc(Cl)ccc32)cc1OC [TCMDC-136384],95.22%
4,COc1cc(NC(=O)c2cccc([N+](=O)[O-])c2)cc(S(=O)(=O)c2ccc(Cl)cc2)c1 [TCMDC-124901],21.63%
5,Cc1cc(-c2nc3ccc(CN4CCN(C)CC4)cc3[nH]2)nn1Cc1cc(Cl)ccc1OCc1ccccc1 [TCMDC-136883],19.79%
6,CCOc1ccc(C(=O)Nc2nonc2-c2ccc(OC)c(OC)c2)cc1 [TCMDC-125402],33.5%
7,CC(OC(=O)c1ccc(C(=O)NCC2CC2)cc1)C(C)(C)C (stereo not drawn) [TCMDC-138180],11.69%
8,Clc1ncnc2scc(-c3ccc(Br)cc3)c12 [TCMDC-125318],-35.26%
9,CC(C)=C(C(=O)OCc1ccccc1)N1C(=O)[C@@H](NC(c2ccccc2)(c2ccccc2)c2ccccc2)[C@H]1[S+]([O-])CC(=O)OC(C)(C)C (stereo partly drawn) [TCMDC-139078],-23.33%
10,Cc1cccc2[nH]c(-c3ccc(-c4ccc(CN5CCN(CCC#N)CC5)cc4)cc3)nc12 [TCMDC-133867],-11.37%
11,COc1ccc(NC(=O)/C=C/c2ccccc2Cl)cc1OCCN1CCC(N(C)C)CC1 [TCMDC-140755],36.26%
12,Cc1[nH]c(C)c(-c2ccc(Oc3ccc([S+](C)[O-])cc3)cc2)c(=O)c1Br (stereo not drawn) [TCMDC-137400],34.54%
13,Cc1nc2c(c(C)nn2C(C)(C)C)c(C)c1CCC(=O)Nc1ccc(CN2CCCC2)cc1 [TCMDC-124397],-7.615%
14,NC1=NC(c2ccccc2)(c2ccccc2)C(=O)N1CC=Cc1ccccc1 [TCMDC-136505],-58.42%
15,CC1CCCCN1Cc1cccc(-c2c[nH]c3nc(NC4CCCC4)ncc23)c1 (stereo not drawn) [TCMDC-133776],-28.36%
16,CCN1CCN(c2cc(C)c3cc(NC(=O)c4ccc([N+](=O)[O-])c(C)c4)ccc3n2)CC1 [TCMDC-125576],24.57%
17,CCOc1ccc(NC(=O)c2ccc(CN3CCCN(Cc4cccc(O)c4)CC3)cc2)cc1 [TCMDC-136436],8.028%
18,COc1cc2nc(-c3ccccc3)nc(N3CCN(C(=O)c4ccco4)CC3)c2cc1OC [TCMDC-125059],-9.427%
19,COc1ccc(-c2ccc(NC(=O)c3cccc(C#N)c3)cc2)cc1CN1CCN(C)CC1 [TCMDC-132532],1.481%
20,O=C(Nc1ccc(N2CCCN(Cc3cccc(F)c3)CC2)cc1)c1cccs1 [TCMDC-135012],-8.127%
21,CNCc1ccc2nc(-c3coc(Cc4cc(Cl)ccc4OCC(C)C)n3)[nH]c2c1 [TCMDC-136808],13.07%
22,COc1ccccc1CN1CCC(CNC(=O)c2cc(-c3cccc(C(F)(F)F)c3)cs2)C1.O=C(O)C(F)(F)F (stereo not drawn) [TCMDC-134450],-43.84%
